The target of test [1] is Mitogen-activated protein kinase kinase kinase kinase 4 (Homo sapiens) (UniProt O95819). Conditions: at 1 µM.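 Further: reported figure is an averaged inhibition value.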
The target of test [2] is Dual specificity mitogen-activated protein kinase kinase 1 (Homo sapiens) (UniProt Q02750). Conditions: at 0.1 µM.
Test [3] has the same target. The note with it: at 1 µM.
Test [4] deals with Misshapen-like kinase 1 (Homo sapiens) (UniProt Q8N4C8). The note with it: at 0.1 µM.
Test [5] has the same target. The note with it: at 1 µM.
The target in test [6] is T1, Serine/threonine-protein kinase 4 (Homo sapiens) (UniProt Q13043).
T1 sequence (whole entry): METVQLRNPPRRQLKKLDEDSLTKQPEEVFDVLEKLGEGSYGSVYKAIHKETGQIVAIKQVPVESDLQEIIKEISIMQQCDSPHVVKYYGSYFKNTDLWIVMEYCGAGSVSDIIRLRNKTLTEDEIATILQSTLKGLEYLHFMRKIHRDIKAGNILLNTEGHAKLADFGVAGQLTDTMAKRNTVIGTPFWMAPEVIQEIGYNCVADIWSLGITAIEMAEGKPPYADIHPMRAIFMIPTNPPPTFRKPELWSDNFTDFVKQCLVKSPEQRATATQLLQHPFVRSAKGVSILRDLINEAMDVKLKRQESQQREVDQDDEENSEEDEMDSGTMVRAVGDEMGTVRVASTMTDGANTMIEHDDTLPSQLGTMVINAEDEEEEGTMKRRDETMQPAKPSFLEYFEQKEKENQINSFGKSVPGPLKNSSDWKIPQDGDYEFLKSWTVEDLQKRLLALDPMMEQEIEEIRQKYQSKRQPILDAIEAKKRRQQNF
Conditions: at 0.1 µM.

For test [7], the target named is T1, Serine/threonine-protein kinase 4 (Homo sapiens). The note with it: at 1 µM.
Test [8] concerns the target T2, Serine/threonine-protein kinase 3 (Homo sapiens) (UniProt Q13188).
T2 sequence (whole entry): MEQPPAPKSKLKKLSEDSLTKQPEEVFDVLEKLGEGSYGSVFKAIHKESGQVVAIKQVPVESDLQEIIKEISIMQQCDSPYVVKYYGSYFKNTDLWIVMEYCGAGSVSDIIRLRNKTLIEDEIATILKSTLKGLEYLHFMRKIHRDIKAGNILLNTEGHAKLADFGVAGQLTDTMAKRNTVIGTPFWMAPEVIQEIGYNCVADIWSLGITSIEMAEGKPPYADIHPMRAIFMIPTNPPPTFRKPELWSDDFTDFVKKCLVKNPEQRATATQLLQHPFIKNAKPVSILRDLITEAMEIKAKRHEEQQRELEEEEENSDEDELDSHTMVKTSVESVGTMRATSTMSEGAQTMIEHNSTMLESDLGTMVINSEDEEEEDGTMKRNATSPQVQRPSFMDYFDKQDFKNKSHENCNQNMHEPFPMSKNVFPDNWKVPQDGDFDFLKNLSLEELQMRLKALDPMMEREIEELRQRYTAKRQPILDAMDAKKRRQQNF
Conditions: at 0.1 µM.

For test [9], the target named is T2, Serine/threonine-protein kinase 3 (Homo sapiens). The note with it: at 1 µM.
Test [10] deals with Serine/threonine-protein kinase 26 (Homo sapiens) (UniProt Q9P289). Conditions: at 0.1 µM.
Chain of Serine/threonine-protein kinase 26 (Homo sapiens) (Q9P289 2-416 limits assumed): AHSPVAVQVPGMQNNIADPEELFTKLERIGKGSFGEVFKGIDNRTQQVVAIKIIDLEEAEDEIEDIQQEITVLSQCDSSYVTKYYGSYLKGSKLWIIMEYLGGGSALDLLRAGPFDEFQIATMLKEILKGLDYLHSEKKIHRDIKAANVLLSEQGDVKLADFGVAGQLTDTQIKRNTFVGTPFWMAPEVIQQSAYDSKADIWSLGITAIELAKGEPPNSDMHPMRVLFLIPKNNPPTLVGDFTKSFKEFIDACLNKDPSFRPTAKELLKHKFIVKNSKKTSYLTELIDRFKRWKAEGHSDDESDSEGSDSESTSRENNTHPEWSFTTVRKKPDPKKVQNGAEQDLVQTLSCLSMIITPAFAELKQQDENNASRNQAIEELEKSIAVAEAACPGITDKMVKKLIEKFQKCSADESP
The target is the same in test [11]. The note with it: at 1 µM.
Test [12] addresses Serine/threonine-protein kinase PAK 1 (Homo sapiens) (UniProt Q13153). Conditions: at 0.1 µM.
Test [13] has the same target. The note with it: at 1 µM.
Test [14] has as its target Serine/threonine-protein kinase PAK 2 (Homo sapiens) (UniProt Q13177). The note with it: at 0.1 µM.
Test [15] has the same target. Conditions: at 1 µM.
In test [16] the target is Serine/threonine-protein kinase PAK 3 (Homo sapiens) (UniProt O75914). The note with it: at 0.1 µM.
For test [17] the target is unchanged. The note with it: at 1 µM.
Test [18] has as its target Serine/threonine-protein kinase PAK 5 (Homo sapiens) (UniProt Q9P286). Conditions: at 0.1 µM.
Test [19] shares this target. The note with it: at 1 µM.
The target of test [20] is Serine/threonine-protein kinase PAK 6 (Homo sapiens) (UniProt Q9NQU5). The note with it: at 0.1 µM.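 Further: mean PAK6 inhibition reported from the GSK PKIS screen.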
Chain of Serine/threonine-protein kinase PAK 6 (Homo sapiens) (Q9NQU5 whole entry, looked up): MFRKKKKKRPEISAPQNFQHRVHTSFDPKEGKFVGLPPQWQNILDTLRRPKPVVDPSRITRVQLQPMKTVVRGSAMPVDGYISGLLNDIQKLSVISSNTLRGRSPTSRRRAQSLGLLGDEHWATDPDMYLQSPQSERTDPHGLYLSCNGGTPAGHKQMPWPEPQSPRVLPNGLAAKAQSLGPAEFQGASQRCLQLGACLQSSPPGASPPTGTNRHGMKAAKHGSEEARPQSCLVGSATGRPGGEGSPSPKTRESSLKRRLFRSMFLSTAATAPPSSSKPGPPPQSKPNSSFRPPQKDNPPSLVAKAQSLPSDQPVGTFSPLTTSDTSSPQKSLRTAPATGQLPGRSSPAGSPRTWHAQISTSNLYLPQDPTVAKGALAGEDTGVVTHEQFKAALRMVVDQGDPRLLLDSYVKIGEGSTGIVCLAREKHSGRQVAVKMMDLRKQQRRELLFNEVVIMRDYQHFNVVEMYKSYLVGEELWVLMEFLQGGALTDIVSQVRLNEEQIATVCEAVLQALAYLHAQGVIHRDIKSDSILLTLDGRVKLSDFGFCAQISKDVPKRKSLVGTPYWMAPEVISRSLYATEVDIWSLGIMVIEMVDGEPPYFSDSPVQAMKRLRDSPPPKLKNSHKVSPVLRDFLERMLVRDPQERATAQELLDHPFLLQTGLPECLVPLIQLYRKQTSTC

Experimental findings from ChEMBL document CHEMBL1961873, “Compounds: GSK PKIS; Assays: Nanosyn kinase panel” (2012) are described below.

Each structure is given as a SMILES string.

Chain of Misshapen-like kinase 1 (Homo sapiens) (Q8N4C8 whole entry, looked up): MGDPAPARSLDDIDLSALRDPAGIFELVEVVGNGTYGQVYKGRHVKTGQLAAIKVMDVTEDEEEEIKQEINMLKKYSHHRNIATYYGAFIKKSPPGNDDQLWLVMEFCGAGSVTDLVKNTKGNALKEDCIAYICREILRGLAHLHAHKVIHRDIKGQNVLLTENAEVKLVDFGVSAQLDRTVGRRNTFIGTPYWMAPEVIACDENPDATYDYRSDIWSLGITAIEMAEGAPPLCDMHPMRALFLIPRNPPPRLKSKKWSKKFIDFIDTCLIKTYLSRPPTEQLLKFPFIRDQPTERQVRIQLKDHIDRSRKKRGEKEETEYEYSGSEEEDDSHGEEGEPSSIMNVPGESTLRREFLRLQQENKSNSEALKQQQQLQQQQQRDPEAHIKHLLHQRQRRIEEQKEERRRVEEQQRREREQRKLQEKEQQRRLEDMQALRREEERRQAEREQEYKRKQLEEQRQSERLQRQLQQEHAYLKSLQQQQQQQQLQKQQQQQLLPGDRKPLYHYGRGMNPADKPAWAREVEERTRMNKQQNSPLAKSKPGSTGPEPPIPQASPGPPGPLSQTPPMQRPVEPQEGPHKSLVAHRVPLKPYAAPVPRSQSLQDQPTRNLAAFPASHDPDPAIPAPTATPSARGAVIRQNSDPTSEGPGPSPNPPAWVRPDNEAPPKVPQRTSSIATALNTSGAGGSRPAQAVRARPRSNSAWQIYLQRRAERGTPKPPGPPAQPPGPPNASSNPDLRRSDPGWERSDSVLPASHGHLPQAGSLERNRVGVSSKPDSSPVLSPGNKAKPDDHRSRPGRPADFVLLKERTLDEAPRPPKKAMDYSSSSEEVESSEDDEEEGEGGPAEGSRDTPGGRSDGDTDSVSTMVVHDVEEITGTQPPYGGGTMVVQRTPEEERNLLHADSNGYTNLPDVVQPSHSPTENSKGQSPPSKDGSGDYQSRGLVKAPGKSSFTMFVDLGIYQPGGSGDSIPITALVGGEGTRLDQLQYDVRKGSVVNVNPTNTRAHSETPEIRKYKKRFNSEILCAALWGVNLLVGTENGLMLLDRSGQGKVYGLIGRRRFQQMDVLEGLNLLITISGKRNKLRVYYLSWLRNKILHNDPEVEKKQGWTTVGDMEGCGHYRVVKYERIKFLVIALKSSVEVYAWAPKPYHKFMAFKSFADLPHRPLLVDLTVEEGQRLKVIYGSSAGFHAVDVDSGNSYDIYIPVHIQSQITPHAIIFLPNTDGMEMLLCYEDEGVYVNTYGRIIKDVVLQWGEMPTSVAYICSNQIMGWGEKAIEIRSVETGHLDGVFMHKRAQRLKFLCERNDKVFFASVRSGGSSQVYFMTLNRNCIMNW
Chain of Dual specificity mitogen-activated protein kinase kinase 1 (Homo sapiens) (Q02750 whole entry): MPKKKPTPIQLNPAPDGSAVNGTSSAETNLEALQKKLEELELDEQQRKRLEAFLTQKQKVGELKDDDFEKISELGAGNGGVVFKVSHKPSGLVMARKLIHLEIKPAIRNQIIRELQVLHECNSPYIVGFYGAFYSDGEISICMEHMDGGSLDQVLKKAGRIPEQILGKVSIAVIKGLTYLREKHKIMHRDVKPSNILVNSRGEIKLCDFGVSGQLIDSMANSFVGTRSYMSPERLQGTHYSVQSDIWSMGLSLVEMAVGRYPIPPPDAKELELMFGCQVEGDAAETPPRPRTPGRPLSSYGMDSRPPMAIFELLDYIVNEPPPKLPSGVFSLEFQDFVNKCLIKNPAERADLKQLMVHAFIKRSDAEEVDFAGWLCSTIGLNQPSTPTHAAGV
Chain of Serine/threonine-protein kinase PAK 1 (Homo sapiens) (Q13153 whole entry): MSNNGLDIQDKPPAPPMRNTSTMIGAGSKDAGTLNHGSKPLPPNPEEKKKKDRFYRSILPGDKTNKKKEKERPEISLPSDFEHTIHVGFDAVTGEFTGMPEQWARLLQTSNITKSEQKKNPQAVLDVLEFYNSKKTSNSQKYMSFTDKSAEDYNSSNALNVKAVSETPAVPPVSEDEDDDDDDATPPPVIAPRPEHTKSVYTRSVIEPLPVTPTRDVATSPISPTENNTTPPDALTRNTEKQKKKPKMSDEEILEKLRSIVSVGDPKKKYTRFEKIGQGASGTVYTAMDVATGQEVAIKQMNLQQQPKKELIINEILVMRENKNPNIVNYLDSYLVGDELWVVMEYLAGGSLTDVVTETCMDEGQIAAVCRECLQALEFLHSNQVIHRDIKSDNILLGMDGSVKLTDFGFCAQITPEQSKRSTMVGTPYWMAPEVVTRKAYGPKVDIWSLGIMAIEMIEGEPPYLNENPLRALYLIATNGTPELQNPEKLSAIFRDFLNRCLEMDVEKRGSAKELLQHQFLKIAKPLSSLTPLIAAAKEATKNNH
Chain of Serine/threonine-protein kinase PAK 5 (Homo sapiens) (Q9P286 whole entry, looked up): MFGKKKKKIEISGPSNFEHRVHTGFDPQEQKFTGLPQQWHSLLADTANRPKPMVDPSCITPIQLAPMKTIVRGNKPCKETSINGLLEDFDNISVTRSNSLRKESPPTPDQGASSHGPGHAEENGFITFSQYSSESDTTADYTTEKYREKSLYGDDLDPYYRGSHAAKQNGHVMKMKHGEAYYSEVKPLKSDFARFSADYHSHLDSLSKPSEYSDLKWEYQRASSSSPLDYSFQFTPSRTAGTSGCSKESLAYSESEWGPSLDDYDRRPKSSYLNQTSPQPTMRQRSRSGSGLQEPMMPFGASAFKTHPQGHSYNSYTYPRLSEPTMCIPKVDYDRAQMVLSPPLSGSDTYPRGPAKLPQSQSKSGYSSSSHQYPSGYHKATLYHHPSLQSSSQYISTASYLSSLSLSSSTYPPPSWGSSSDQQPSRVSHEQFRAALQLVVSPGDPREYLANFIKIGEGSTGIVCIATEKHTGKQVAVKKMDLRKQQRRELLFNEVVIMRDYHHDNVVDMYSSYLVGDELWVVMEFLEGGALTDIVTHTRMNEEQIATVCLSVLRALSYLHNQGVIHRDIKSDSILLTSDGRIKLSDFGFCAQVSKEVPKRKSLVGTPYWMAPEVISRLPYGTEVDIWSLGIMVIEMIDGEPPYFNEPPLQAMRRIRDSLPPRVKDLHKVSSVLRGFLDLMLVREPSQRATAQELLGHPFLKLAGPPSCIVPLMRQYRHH
Chain of Serine/threonine-protein kinase PAK 2 (Homo sapiens) (Q13177 whole entry): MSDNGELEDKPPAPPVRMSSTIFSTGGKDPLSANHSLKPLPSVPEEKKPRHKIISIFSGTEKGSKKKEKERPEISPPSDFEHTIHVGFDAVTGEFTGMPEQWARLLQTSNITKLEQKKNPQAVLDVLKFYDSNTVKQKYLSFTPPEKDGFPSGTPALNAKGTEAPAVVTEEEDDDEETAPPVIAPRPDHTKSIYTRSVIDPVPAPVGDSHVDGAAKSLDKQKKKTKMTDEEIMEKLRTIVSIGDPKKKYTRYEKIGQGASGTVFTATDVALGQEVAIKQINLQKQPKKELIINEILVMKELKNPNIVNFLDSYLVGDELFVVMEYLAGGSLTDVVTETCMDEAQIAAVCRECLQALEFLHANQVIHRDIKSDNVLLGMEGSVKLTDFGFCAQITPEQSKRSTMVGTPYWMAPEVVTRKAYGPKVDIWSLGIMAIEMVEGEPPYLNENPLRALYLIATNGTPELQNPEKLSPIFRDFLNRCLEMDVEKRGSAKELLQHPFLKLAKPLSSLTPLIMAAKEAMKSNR

The inhibition is the relative decrease from the control value, in per cent. `COc1ccc2cc(-c3c(-c4ccncc4)nc(-c4ccc(S(C)(=O)=O)cc4C)n3C)ccc2c1`: the inhibition in [1] is 14.8%; in [2], 6.08%; in [3] it was 4.97%; in test [4] it was 6.31%; in test [5] it was 13.9%; in test [6] it was 2.82%. Besides, the inhibition in test [7] is 8.72%; in test [8], 4.72%; in [9], 12.6%; in [10], -0.63%; in test [11], 2.09%; in [12] it was 9.36%. The inhibition in test [13] was 10%; in [14] it was 2.04%; in [15] it was 2.16%; in test [16] it was 5.62%; in test [17], 4.99%; in test [18], -1.89%. The inhibition in [19] is 3.62%.

Turning to `C#Cc1cccc(Nc2ncnc3ccc(OCCCCNCCS(C)(=O)=O)cc23)c1`, the inhibition in [1] is 19.6%; in [2], 6.88%; in [3] it was 4.96%; in test [4], 9.17%; in test [5] it was 17.6%; in test [6] it was 4.35%. The inhibition was 7.8% in test [7]; 5.45% in test [8]; 7.49% in [9]; -2.14% in test [10]; -0.45% in [11]; 9.27% in [12]. Also, the inhibition in test [13] amounted to 7.48%; in test [14] it was 2.71%; in test [15], 1.48%; in test [16], 4.58%; in test [17], 5.67%; in test [18], 2.62%. Further, the inhibition in test [19] is 4.31%; in test [20] it was -6.04%.

For the molecule `COc1ccc2cc(-c3c(-c4ccncc4)nc(-c4ccc([S+](C)[O-])cc4C)n3C)ccc2c1` (stereo not drawn), the inhibition is 17.7% in test [1]; -0.9% in test [2]; -1.09% in test [3]; 0.1% in test [4]; 12.5% in [5]; -2.13% in test [6]. Further, the inhibition in test [7] was 7.66%; in test [8] it was -0.9%; in [9], 17.3%; in test [10], 0.68%; in test [11], 3.65%; in test [12] it was -1.49%. Also, the inhibition is -0.86% in test [13]; -1.29% in [14]; -1.27% in test [15]; -0.99% in [16]; -1.45% in test [17]; -5.87% in test [18]. The inhibition in test [19] is 6.4%; in test [20], -2.81%.

In the case of `COc1cc(Nc2ncc(-c3ccccc3)o2)cc(OC)c1OC`, the inhibition in test [1] was 26.4%; in test [2], -0.87%; in test [3] it was 0.69%; in [4] it was 0.26%; in [5] it was 17.3%; in test [6] it was -2.33%. The inhibition in test [7] is 0%; in test [8], -4.02%; in test [9] it was -1.87%; in [10], -0.19%; in [11], -4.83%; in test [12], -0.3%. Also, the inhibition in [13] was -0.52%; in test [14], -1.31%; in [15], -0.61%; in test [16] it was -1.91%; in test [17], -0.07%; in test [18], -0.92%. Besides, the inhibition in [19] is 7.2%; in [20] it was -5.44%.

For `O=C1Nc2ccc(I)cc2C1=Cc1cc(Br)c(O)c(Br)c1`, the inhibition in test [1] worked out at 83.7%; in [2] it was 3.38%; in test [3], 3.62%; in test [4] it was 18.9%; in test [5], 73.2%; in [6], 3.39%. Moreover, the inhibition amounted to 17.2% in [7]; 3.5% in test [8]; 19.5% in test [9]; 0.13% in test [10]; 8.78% in test [11]; 7.31% in [12]. For the same molecule, the inhibition is 11.5% in test [13]; 1.87% in test [14]; 1.49% in test [15]; 3.52% in test [16]; 5.78% in [17]; 9.36% in test [18]. In test [19], the inhibition was 10.2%.

Take `COc1cc(Nc2ncc3c(C)nc(-c4cccc(Oc5ccccc5)c4)n3n2)cc(OC)c1OC`: the inhibition in test [1] is 5.36%; in test [2] it was 2.88%; in test [3], 9.12%; in [4], 1.96%; in test [5], 2.84%; in [6], 5.41%. Besides, the inhibition was 6.48% in [7]; 5.14% in test [8]; 4.82% in test [9]; -0.33% in [10]; -2.15% in test [11]; 4.4% in [12]. Also, the inhibition in test [13] came out at 3.74%; in test [14], 1.49%; in test [15], 1.12%; in test [16] it was 2.09%; in [17] it was 4.11%; in test [18] it was 1.86%. Further, the inhibition was 4.51% in test [19] and -2.06% in test [20].

Take `Fc1ccc(-c2c(-c3ccncc3)nc3n2CCS3)cc1`: the inhibition was found to be 10.8% in test [1]; 3.75% in test [2]; 4.29% in [3]; 4.97% in test [4]; 9.56% in [5]; 1.09% in [6]. Also, the inhibition in [7] is 2.38%; in [8], 1.69%; in [9] it was 3.46%; in test [10] it was -0.47%; in [11], 1.66%; in [12] it was 6.15%. Moreover, the inhibition was -0.03% in [13]; -0.52% in [14]; 0.49% in test [15]; 2.55% in [16]; 3.16% in test [17]; 1.47% in test [18]. The inhibition was 3.62% in test [19] and 1.52% in test [20].
